This note sets out measurements from PubChem BioAssay (EPA / NIEHS).

Each structure is given as a SMILES string. “And” between values parts separate entries of the source, which are not always exact repeats. Equal entries are not always repeated. Some compounds were tested as several samples or in several runs, with calls that do not always agree. The source made the active and inactive calls. Rule for the calls: active = hit-call score of the fitted dose curve at least 0.9, where 1 is the maximum; inactive = score below 0.9.

Read-out in assay [1]: Cyclin Dependent Kinase Inhibitor 1A (CDKN1A), CDKN1A (gene 1026)
Nature of the assay: LTEA_HepaRG_CDKN1A: Life Technologies and Expression Analysis (LTEA) Assay for Cyclin Dependent Kinase Inhibitor 1A (CDKN1A) using HepaRG (AID 2283450). Conditions: mRNA level, 48 h; actives raise or lower the signal. The gist of the method:
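Cryopreserved HepaRG cells were plated and cultured 48 h, then switched to serum-free induction medium. Chemicals (eight half-log concentrations, top 100 uM, 0.5% DMSO) were applied for 48 h. Lysates underwent qRT-PCR for CDKN1A with housekeeping normalization.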

Read-out in assay [2]: Cyclin D1 (CCND1), CCND1 (gene 595)
Kind of assay: LTEA_HepaRG_CCND1: Life Technologies and Expression Analysis (LTEA) Assay for Cyclin D1 (CCND1) using HepaRG (AID 2283451).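 For AC50: TaqMan qRT-PCR transcript level normalised to ACTB GAPDH and POLR2A housekeeping genes.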 The settings on record: mRNA level, 48 h; actives raise or lower the signal. The gist of the method: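 Human liver HepaRG line; 48 h dosing, 8 conc. ≤100 uM, 0.5% DMSO; TaqMan qRT-PCR mRNA, 3 housekeeping genes; bidirectional curve fit vs DMSO.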

Read-out in assay [3]: catalase (CAT), CAT (gene 847)
Kind of assay: LTEA_HepaRG_CAT: Life Technologies and Expression Analysis (LTEA) Assay for catalase (CAT) using HepaRG (AID 2283452).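 For AC50: TaqMan qRT-PCR signal normalized to ACTB GAPDH and POLR2A housekeeping genes.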 Conditions: mRNA level, 48 h; actives raise or lower the signal. The gist of the method:
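Differentiated HepaRG cells in serum-free induction medium were dosed 48 h in duplicate, eight half-log concentrations from 100 uM in 0.5% DMSO. Transcript measured by TaqMan qRT-PCR, normalised to ACTB/GAPDH/POLR2A, fitted bidirectionally against DMSO.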

Read-out in assay [4]: flavin-containing dimethylaniline monooxygenases 3 (FMO3), FMO3 (gene 2328)
Nature of the assay: LTEA_HepaRG_FMO3: Life Technologies and Expression Analysis (LTEA) Assay for flavin-containing dimethylaniline monooxygenases 3 (FMO3) using HepaRG (AID 2283453).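 For AC50: FMO3 transcript by TaqMan qRT-PCR normalized to ACTB GAPDH and POLR2A.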 Conditions: mRNA level, 48 h; actives raise or lower the signal. The gist of the method:
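HepaRG, 48 h exposure, 8-pt half-log series from 100 uM, 0.5% DMSO vehicle, duplicates; FMO3 transcript by Fluidigm TaqMan qRT-PCR, housekeeping-normalized; gain/loss fit vs DMSO.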

Read-out in assay [5]: Cytochrome P450 (CYP1A1), CYP1A1 (gene 1543)
Kind of assay: LTEA_HepaRG_CYP1A1: Life Technologies and Expression Analysis (LTEA) Assay for Cytochrome P450 (CYP1A1) using HepaRG (AID 2283454). Conditions: mRNA level, 48 h; actives raise or lower the signal. The gist of the method: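 Induction of CYP1A1 mRNA in a human hepatic cell line was measured 48 h after dosing, with 1 mM phenobarbital as induction positive control and 0.5% DMSO vehicle as baseline for bidirectional curve fitting.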

Read-out in assay [6]: CFLAR gene, CFLAR (gene 8837)
Nature of the assay: LTEA_HepaRG_CFLAR: Life Technologies and Expression Analysis (LTEA) Assay for CFLAR gene using HepaRG (AID 2283455). The settings on record: mRNA level, 48 h; actives raise or lower the signal. The gist of the method:
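HepaRG cells were plated for 48 h, switched to serum-free induction medium, then exposed in duplicate for 48 h to 8 concentrations (top 100 uM, half-log steps, 0.5% DMSO). CFLAR mRNA was measured by qRT-PCR, normalized to ACTB, GAPDH and POLR2A.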

Read-out in assay [7]: Forkhead box O1 (FOXO1), FOXO1 (gene 2308)
Kind of assay: LTEA_HepaRG_FOXO1: Life Technologies and Expression Analysis (LTEA) Assay for Forkhead box O1 (FOXO1) using HepaRG (AID 2283456). The settings on record: mRNA level, 48 h; actives raise or lower the signal. The gist of the method: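 Differentiated human HepaRG cells in serum-free induction medium were exposed in duplicate for 48 h to eight half-log concentrations (top 100 uM, 0.5% DMSO). FOXO1 mRNA was measured by TaqMan qRT-PCR, normalised to ACTB, GAPDH and POLR2A, and fitted bidirectionally against DMSO.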

Read-out in assay [8]: growth arrest and DNA damage 45 (GADD45A), GADD45A (gene 1647)
Nature of the assay: LTEA_HepaRG_GADD45A: Life Technologies and Expression Analysis (LTEA) Assay for growth arrest and DNA damage 45 (GADD45A) using HepaRG (AID 2283458). The settings on record: mRNA level, 48 h; actives raise or lower the signal. The gist of the method:
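Human HepaRG liver cells are treated in duplicate for 48 h with chemicals in 0.5% DMSO, highest concentration 100 uM. Expression is read by qRT-PCR and analyzed in both directions against vehicle.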

Read-out in assay [9]: Forkhead box O3 (FOXO3), FOXO3 (gene 2309)
Nature of the assay: LTEA_HepaRG_FOXO3: Life Technologies and Expression Analysis (LTEA) Assay for Forkhead box O3 (FOXO3) using HepaRG (AID 2283459). Conditions: mRNA level, 48 h; actives raise or lower the signal. The gist of the method:
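Differentiated human HepaRG cells in serum-free induction medium were exposed in duplicate for 48 h to eight half-log concentrations up to 100 uM in 0.5% DMSO. FOXO3 mRNA was quantified by qRT-PCR, normalized to ACTB, GAPDH and POLR2A, with bidirectional fitting versus DMSO.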

Assay [10] is described as follows: CEETOX_H295R_TESTO: CeeTox H295R High-throughput Steroidogenesis Assay for Testosterone (TESTO) (AID 2283457).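 For AC50: cells exposed to chemicals for 48 h before medium collection.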 Conditions: actives raise or lower the signal. The gist of the method:
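Testosterone synthesis is assessed in human adrenocortical H295R cells after 48 h of chemical exposure, using HPLC-MS/MS of extracted medium. Activity is fitted in both directions against DMSO control.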

Turning to `Oc1cc(Cl)ccc1Oc1ccc(Cl)cc1Cl`, the call in assay [1], in assay [2], in [3], in assay [4], in assay [6] and in assay [7] was inactive. Further, the outcome in assay [8] and in assay [9] was inactive. Moreover, the half-maximal activity concentration (AC50) in assay [2] is 85.2 µM (active); in assay [3] it was 90.2 µM (active); in assay [4], 85.1 µM (active); in assay [5], 77.3 µM (active) and 88.3 µM (active) and 79.3 µM (active); in [8], 10.1 µM (active); in assay [9] it was 67 nM (active).
Regarding `CCOCN(C(=O)CCl)c1c(C)cccc1CC`, the molecule was called inactive in [1], in assay [2], in assay [6], in assay [7], in assay [8] and in assay [9]. In addition, the half-maximal activity concentration (AC50) was 80 µM (active) in assay [3], 78.7 µM (active) in assay [4] and 50 µM (active) in [5].
In the case of `COc1nn(CSP(=S)(OC)OC)c(=O)s1`, the molecule was called inactive in assay [1], in [2], in [3], in [4], in assay [6] and in [7]. Besides, the molecule was classed as inactive in [8] and in assay [9]. Further, in [5], the AC50 is 24.3 µM (active).
In the case of `CC[C@H](C)[C@H]1O[C@]2(C=C[C@@H]1C)C[C@@H]1C[C@@H](C/C=C(\C)[C@@H](O[C@H]3C[C@H](OC)[C@@H](O[C@H]4C[C@H](OC)[C@@H](O)[C@H](C)O4)[C@H](C)O3)[C@@H](C)/C=C/C=C3\CO[C@@H]4[C@H](O)C(C)=C[C@@H](C(=O)O1)[C@]34O)O2` (tested in a mixture with another compound), the half-maximal activity concentration (AC50) in [1] was 7.59 µM (active); in [3] it was 10.5 µM (active); in assay [4] it was 14 µM (active); in assay [5], 0.361 µM (active); in [6], 30.2 µM (active); in [7], 17.5 µM (active). Besides, the call in assay [2], in [8] and in assay [9] was inactive.
Take `OCCOc1ccccc1`: the call in [1], in [2], in assay [3], in assay [4], in assay [6] and in assay [7] was inactive. The molecule was classed as inactive in [8] and in assay [9]. The AC50 in assay [5] was 35.1 µM (active).
Regarding `CCCN(CCC)c1c([N+](=O)[O-])cc(C(F)(F)F)cc1[N+](=O)[O-]`, the molecule was called inactive in assay [1], in assay [2], in assay [3], in [4], in assay [6] and in assay [7]. Also, the molecule was classed as inactive in assay [10], in assay [8] and in [9]. Besides, the AC50 in assay [5] was 50 µM (active).
On to `O=C(NC(=O)c1c(F)cccc1F)Nc1ccc(OC(F)(F)C(F)OC(F)(F)F)c(Cl)c1` (configuration not stated), for which the molecule was classed as inactive in assay [1], in [2], in [3], in assay [4], in [6] and in [7]. For the same molecule, the molecule was called inactive in assay [8] and in assay [9]. The AC50 in [5] is 21.2 µM (active).
With `O=C(O)C(F)(F)C(F)(F)C(F)(F)C(F)(F)C(F)(F)C(F)(F)C(F)(F)F`, the result in assay [1], in assay [2], in assay [3], in assay [4], in assay [5] and in [6] was inactive. The result in [7], in assay [8] and in assay [9] was inactive. Besides, the values for the AC50 in assay [3] and in assay [7] were 23.3 µM (active) and 50 µM (active), respectively.
Regarding `O=[N+]([O-])c1c(Cl)c(Cl)c(Cl)c(Cl)c1Cl`, the molecule was classed as inactive in [1], in [3], in assay [4], in assay [6], in assay [7] and in [10]. Also, the result in assay [8] and in assay [9] was inactive. The figures for the AC50 in [2] and in assay [5] were 50 µM (active) and 81.3 µM (active), respectively.
On to `Oc1ccc(Cl)cc1Cc1ccccc1`, for which the call in assay [1], in [2], in assay [3], in assay [4], in assay [6] and in [7] was inactive. The result in assay [8] and in [9] was inactive. In addition, the AC50 in assay [2] was 50.5 µM (active); in assay [5], 84.7 µM (active) and 81.3 µM (active) and 84.4 µM (active); in assay [6], 82.3 µM (active); in [10], 78 µM (active); in assay [9] it was 91.5 µM (active) and 87.9 µM (active).
Take `CC(C)(C)C(O)/C(=C\c1ccc(Cl)cc1Cl)n1cncn1` (configuration not stated): the AC50 in [1] is 27.5 µM (active); in assay [2] it was 82.5 µM (active); in assay [3] it was 27.3 µM (active); in assay [4], 33.8 µM (active); in assay [5] it was 9.3 µM (active); in assay [6] it was 76.6 µM (active). Further, the figures for the AC50 in assay [7] and in assay [9] were 89.4 µM (active) and 82300 nM (active), respectively. Moreover, the molecule was classed as inactive in assay [8].
